# Results taken from the supplement of paper PMC3334620.
# Over roughly 33,000 sequences, “E-score (-0.5 to 0.5)” has its median near -0.036; the highest 2% begin near 0.37. This is one part of a sample in which the highest values are shown more often than they occur.
# Target: T1, Yer064c (UniProt P40041)
# T1 sequence: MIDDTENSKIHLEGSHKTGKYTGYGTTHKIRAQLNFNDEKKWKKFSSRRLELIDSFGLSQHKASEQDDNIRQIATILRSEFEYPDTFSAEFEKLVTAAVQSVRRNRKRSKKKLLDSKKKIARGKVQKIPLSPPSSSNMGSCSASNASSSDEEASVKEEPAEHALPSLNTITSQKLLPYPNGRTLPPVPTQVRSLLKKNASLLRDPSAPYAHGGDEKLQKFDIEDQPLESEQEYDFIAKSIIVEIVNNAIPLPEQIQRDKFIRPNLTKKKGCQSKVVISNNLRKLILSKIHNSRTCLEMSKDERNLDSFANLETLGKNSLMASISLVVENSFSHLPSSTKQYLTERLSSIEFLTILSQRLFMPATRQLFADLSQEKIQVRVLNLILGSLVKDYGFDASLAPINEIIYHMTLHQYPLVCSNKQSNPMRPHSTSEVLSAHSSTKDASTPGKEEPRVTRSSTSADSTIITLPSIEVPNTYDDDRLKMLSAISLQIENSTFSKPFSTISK
# Assay: PBM E-score (8-mer binding enrichment) (E-score (-0.5 to 0.5)); higher = stronger / more preferred TF binding
# Details: protein concentration: 200 nM; construct: GST-full length
# Description: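 Universal 'all 10-mer' protein binding microarrays (Agilent AMADID 015681) probed with GST-tagged S. cerevisiae TFs (full-length or DBD) made by in vitro transcription/translation (PURExpress), about 100-200 nM. Bound TF was detected with fluorescent anti-GST. Each ungapped 8-mer (which stands for itself and its reverse complement) is scored by the PBM enrichment score (E-score), a modified Wilcoxon-Mann-Whitney statistic from -0.5 to +0.5, computed with the Universal PBM Analysis Suite. Scale: above 0.35 generally sequence-specific binding.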
row,Sequence,PBM E-score
1,CGGTTACC,0.0378
2,AGCAACTG,-0.155
3,CGGACTTA,0.203
4,ATGTTATA,-0.0918
5,GGTGACTA,0.486
6,CCTCATTC,-0.176
7,AGAGTCTC,0.332
8,GGGCACCC,-0.269
9,GCAAGTCA,0.361
10,ATAGTCCA,0.213
11,ATTAAGGA,0.176
12,AATCATCG,0.439
13,CAGGAGTC,0.394
14,AAAAACCC,-0.204
15,CTATAGCC,-0.0342
16,AGCTAGAT,-0.12
17,ATTAGCCG,-0.106
18,ATTCATCC,0.119
19,ACCGCTCT,-0.114
20,TAATCAGA,0.35
21,GTAGGAAA,0.00646
22,CGTCATAA,-0.00764
23,TACTAATA,-0.1
24,AAAGACTC,0.409
25,GCATCATA,0.0926

row,Sequence,PBM E-score
1,GGGAATAA,-0.128
2,GAGTTCGA,0.185
3,CTGAGTCC,0.402
4,TACTCGCA,0.211
5,CATGATTC,0.457
6,TCGAGTCA,0.471
7,ACGATACT,-0.155
8,GTGTCGAA,-0.00343
9,GAGTCTTA,0.453
10,CTAGTCCC,-0.135
11,ACTGACTG,0.306
12,ACGTAGTG,-0.132
13,AGGACTAA,0.405
14,CTTCATGC,-0.12
15,AGAGACTA,0.347
16,ACGACTAG,0.359
17,CCGAGTCG,0.261
18,CCCATGCC,-0.231
19,GCGCCATA,-0.26
20,ATCACATC,0.143
21,ACCTCCTA,-0.134
22,AAAGAGCA,-0.0916
23,CACGACTG,0.238
24,GCGTCGCA,0.0193
25,CGTCACAA,-0.0973

row,Sequence,PBM E-score
1,AAATAGTT,-0.0372
2,ACCTCGGC,-0.153
3,TGTCAACA,-0.18
4,CCGACTCC,0.339
5,ACATCATA,0.107
6,TGGTCACA,0.103
7,GATGAATC,0.387
8,CGACTACG,0.337
9,GCAATACC,-0.127
10,AAGTCGGT,0.0145
11,GGACTCTA,0.193
12,CGCCGAAA,-0.059
13,AAACGATG,-0.0198
14,GTCGTCAC,0.142
15,ACTCAAAT,0.294
16,CTGCACCC,-0.223
17,CAAACCGC,-0.0599
18,GCGGCGAA,-0.17
19,AGGCCTCG,-0.184
20,GGTGTCGA,0.046
21,AAAGAGTC,0.437
22,TATTTGCA,0.0422
23,GATTCAGC,0.258
24,AGGCTACG,-0.232
25,CGGAATTA,-0.0336

row,Sequence,PBM E-score
1,CGGTTCAG,-0.212
2,ATGAGTCG,0.474
3,ATGAGTTG,0.194
4,AATGAGTG,0.249
5,GCTCATTA,-0.044
6,GCCTAGGC,-0.179
7,GATCATGC,0.134
8,GGACTGAA,0.109
9,GAGTCTCC,0.419
10,TAATCCGA,0.205
11,CCACGTTC,-0.218
12,CTACTAAA,0.00127
13,GACTAATC,0.439
14,GACTACGC,0.391
15,TAGACTAA,0.3
16,ACATGAGA,0.284
17,AGTGAGAG,-0.0545
18,GCACTGAC,0.131
19,ATTTTCAG,-0.135
20,CTAAGTCC,0.148
21,AGTCACCA,0.469
22,ATGTAGTC,0.382
23,TGAGCTAA,0.189
24,GGCCTGAC,0.109
25,ATTGAGTA,0.282

row,Sequence,PBM E-score
1,ACTCTCAA,0.257
2,CCTAATCG,0.0953
3,CGAGTCGA,0.271
4,AGTTAGCG,-0.0192
5,ATACAAGC,-0.123
6,AAGTCAAA,0.288
7,AATCAGCG,0.344
8,GTCGACTA,0.335
9,CTTTAGCA,-0.154
10,CGTAATTA,-0.00543
11,ATAGTCGC,0.389
12,CATTCGAA,0.0908
13,GTTGTCGA,-0.158
14,CGAGGCTA,-0.0432
15,AGACTCAT,0.467
16,CAATCATG,0.369
17,TATAATCA,0.387
18,ATTGAATA,0.169
19,CAACTCCG,-0.12
20,ATTAGTCG,0.41
21,ATGTACTG,0.0673
22,GTCGTACA,0.19
23,CTGGACAG,0.0136
24,GACTTATA,0.387
25,AGAGTCGC,0.396

row,Sequence,PBM E-score
1,ATGTAGTG,0.0118
2,GACGAGTA,0.178
3,CTCTTGCA,0.00318
4,AAGAATCA,0.392
5,CGGCTGCA,-0.189
6,GAGGTGAC,0.224
7,AGAGTCCC,0.0408
8,CTCGACTA,0.299
9,AGCAGAGC,-0.137
10,GCTGACTA,0.467
11,AAGACTGC,0.137
12,CTTGAGGC,-0.146
13,AAGGAACG,-0.167
14,CCTTCGGC,-0.197
15,AGTGGGCC,-0.307
16,AGCGCTGG,0.0943
17,CGGGGCAG,-0.052
18,AAGACTTA,0.33
19,ACGAGTTG,-0.0661
20,CTTGATTC,0.324
21,AAGTCTCA,0.239
22,ACGATAAC,-0.0162
23,ACCGAGTC,0.377
24,GGACTCAA,0.409
25,AACTCCTC,-0.169

row,Sequence,PBM E-score
1,ATGACTGA,0.464
2,TACCGCCA,-0.125
3,AGTCGTCG,0.375
4,GGGCGGCA,-0.406
5,CGGAGTCA,0.477
6,CACTAATC,0.191
7,CTCAATCC,0.146
8,AATAATCC,0.0648
9,AGCTTGGC,-0.115
10,CAGTAACA,0.0175
11,AATCACGC,0.391
12,ATTGGACA,-0.0986
13,CAAACGAC,0.0734
14,CCAAGTTA,0.0576
15,GACTCTAA,0.381
16,ACTAGTCC,0.164
17,AACTCCAT,0.0309
18,CTTGCCAC,0.0476
19,AGTGTCAT,0.0731
20,GGTACTCA,0.381
21,CTTCGCGA,0.105
22,AGTCAGCG,0.453
